Our source for the Potency values is PubChem BioAssay (Tox21).

Results filed as inconclusive are left out. A call without a number means that no potency is given here. The source made the active and inactive calls. The call rests on the fitted dose curve; in most records, active means well fitted cell-killing curve with a large enough effect in the repeat runs; inconclusive means weak or mixed curves; inactive means no such curve, though single readings can be large or run the other way.
Potency means the concentration at half of the fitted maximal effect.

The test is described as follows: qHTS assay for identifying genotoxic compounds that show differential cytotoxicity against isogenic chicken DT40 cell lines with known DNA damage response pathways - Rad54/Ku70 mutant cell line (AID 743015). Further: nearly all actives have a fitted effect of over 60% in size. The following applies: DT40 Rad54/Ku70 mutant viability, CellTiter-Glo, 40 h; series mostly up to 66.8 µM. On the technique in general: Quantitative high-throughput screening tests each substance at several concentrations.
Take `C[C@]12CCC(=O)C=C1CC[C@@H]1[C@@H]2[C@@H](O)C[C@@]2(C)[C@H]1CC[C@]2(O)C(=O)COP(=O)(O)O`: the Potency entry is “inactive”. Take `Cc1c(O)cc2c(c1C)O[C@](C)(CCC[C@H](C)CCC[C@H](C)CCCC(C)C)CC2`: the Potency entry was “inactive”. `CC(=O)O[C@H]1CC[C@@]2(C)C(=CC[C@H]3[C@@H]4CC[C@H](C(C)=O)[C@@]4(C)CC[C@@H]32)C1`: the Potency entry is “inactive”. `CC(/C=C/C=C(\C)C(=O)O[C@@H]1O[C@H](CO[C@@H]2O[C@H](CO)[C@@H](O)[C@H](O)[C@H]2O)[C@@H](O)[C@H](O)[C@H]1O)=C\C=C\C=C(C)\C=C\C=C(/C)C(=O)O[C@@H]1O[C@H](CO[C@@H]2O[C@H](CO)[C@@H](O)[C@H](O)[C@H]2O)[C@@H](O)[C@H](O)[C@H]1O`: the Potency result is “inactive”. As for `CC1(C)S[C@@H]2[C@H](NC(=O)[C@H](NC(=O)N3CCN(S(C)(=O)=O)C3=O)c3ccccc3)C(=O)N2[C@H]1C(=O)O`, the Potency entry is “inactive”.

Regarding `CN1c2c(nc(N)[nH]c2=O)NCC1CNc1ccc(C(=O)NC(CCC(=O)O)C(=O)O)cc1` (centres undefined), the Potency result was “inactive”. In the case of `CC[C@H]1OC(=O)[C@H](C)[C@@H](O[C@H]2C[C@@](C)(OC)[C@@H](O)[C@H](C)O2)[C@H](C)[C@@H](O[C@@H]2O[C@H](C)C[C@H](N(C)C)[C@H]2O)[C@](C)(O)C[C@@H](C)[C@@H]2N[C@@H](COCCOC)O[C@@H]([C@H]2C)[C@]1(C)O`, the Potency entry was “inactive”. On to `COc1cc(NCCCC(C)N)c2ncccc2c1` (centres undefined), for which the Potency is 21.1 µM (active). For `O=C(NCCNCC(O)COc1ccc(O)cc1)N1CCOCC1` (centres undefined) the value was “inactive”.
